Screening results as filed in PubChem.
The sample as a whole holds a higher share of hits than the screen did.
Dicer processing: inhibitors of human Dicer processing of pre-microRNA; Q9UPY3; cat-ELCCA pre-miR-21 Dicer processing, chemiluminescence; stronger effect = higher value; z-score at 25 µM; 47,000 compounds, 6% hits; in the data active = z-score above about 3, passing the limit was not always enough;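 note: higher signal means more uncleaved substrate so more Dicer inhibition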
Target sequence (Q9UPY3 whole entry, looked up): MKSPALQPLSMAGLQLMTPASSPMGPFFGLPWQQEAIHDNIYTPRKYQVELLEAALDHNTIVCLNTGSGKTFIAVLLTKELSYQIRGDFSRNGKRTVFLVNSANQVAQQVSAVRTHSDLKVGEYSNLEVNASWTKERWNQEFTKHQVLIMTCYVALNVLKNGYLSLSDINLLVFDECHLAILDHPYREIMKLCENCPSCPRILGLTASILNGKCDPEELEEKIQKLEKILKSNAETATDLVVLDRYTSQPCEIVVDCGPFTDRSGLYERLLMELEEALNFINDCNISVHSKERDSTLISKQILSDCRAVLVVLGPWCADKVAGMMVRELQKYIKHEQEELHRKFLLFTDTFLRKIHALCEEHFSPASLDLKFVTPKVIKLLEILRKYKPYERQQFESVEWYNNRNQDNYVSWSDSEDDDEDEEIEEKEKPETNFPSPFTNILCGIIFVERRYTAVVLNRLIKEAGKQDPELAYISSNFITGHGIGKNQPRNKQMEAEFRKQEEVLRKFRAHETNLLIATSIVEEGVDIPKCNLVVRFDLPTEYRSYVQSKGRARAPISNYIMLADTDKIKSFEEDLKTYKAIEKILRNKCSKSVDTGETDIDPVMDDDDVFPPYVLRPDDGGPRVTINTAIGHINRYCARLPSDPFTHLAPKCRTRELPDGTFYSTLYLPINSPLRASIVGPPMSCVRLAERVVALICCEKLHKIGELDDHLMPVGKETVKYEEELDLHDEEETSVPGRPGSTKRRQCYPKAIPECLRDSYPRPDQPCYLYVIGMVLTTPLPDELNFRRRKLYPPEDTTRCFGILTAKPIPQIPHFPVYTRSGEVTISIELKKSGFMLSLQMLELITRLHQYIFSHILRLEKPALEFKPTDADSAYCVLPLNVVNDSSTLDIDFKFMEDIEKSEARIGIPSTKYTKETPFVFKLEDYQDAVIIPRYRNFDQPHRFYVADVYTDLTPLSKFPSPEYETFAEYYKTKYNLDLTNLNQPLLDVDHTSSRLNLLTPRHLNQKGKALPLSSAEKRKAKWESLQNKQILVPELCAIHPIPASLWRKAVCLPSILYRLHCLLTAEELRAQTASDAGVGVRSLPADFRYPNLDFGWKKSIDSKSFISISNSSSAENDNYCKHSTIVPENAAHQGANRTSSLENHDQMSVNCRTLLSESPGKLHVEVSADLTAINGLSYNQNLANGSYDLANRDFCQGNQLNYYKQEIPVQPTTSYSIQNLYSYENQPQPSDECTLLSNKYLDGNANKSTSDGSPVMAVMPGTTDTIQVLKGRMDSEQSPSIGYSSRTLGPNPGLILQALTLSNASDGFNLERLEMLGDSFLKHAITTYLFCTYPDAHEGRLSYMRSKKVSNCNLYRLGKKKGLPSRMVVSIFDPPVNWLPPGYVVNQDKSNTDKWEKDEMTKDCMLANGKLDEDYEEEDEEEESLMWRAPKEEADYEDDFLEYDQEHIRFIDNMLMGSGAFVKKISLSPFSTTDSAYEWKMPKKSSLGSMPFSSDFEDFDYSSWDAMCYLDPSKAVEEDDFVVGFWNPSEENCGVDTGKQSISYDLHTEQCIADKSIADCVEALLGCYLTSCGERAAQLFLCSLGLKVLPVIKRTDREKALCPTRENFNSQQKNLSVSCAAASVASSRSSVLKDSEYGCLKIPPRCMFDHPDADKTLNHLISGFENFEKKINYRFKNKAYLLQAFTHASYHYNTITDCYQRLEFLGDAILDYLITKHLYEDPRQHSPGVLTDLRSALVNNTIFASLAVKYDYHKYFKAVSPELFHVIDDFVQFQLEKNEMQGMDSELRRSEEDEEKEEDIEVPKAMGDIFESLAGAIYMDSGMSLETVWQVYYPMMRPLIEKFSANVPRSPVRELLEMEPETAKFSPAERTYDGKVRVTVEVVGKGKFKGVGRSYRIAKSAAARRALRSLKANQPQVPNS
Each line names hits and unclear results; the compound was inactive in the other large screens; ! = not confirmed by another sample.

O=c1c([N+](=O)[O-])c[nH]n(-c2ccccc2)c1=O	Dicer processing 4.4
CCOC(=O)C1=C(C)N2CCN=C2S1	none
Cc1ccnc(Nc2nc(-c3c(C)nc4ccccn34)cs2)c1	Dicer processing 3.09
c1ccc(C[C@H]2COC(C3=N[C@H](Cc4ccccc4)CO3)=N2)cc1	none
CN1c2ccsc2C(=O)/C(=C\Nc2ccccc2Cl)S1(=O)=O	none
O=C(Nc1ccc2ccccc2n1)c1c(Cl)cccc1Cl	none
OCCN1CCN(C2CCN(Cc3ccccc3Br)CC2)CC1	none
NS(=O)(=O)c1ccc(Cl)cc1Sc1ccccc1C(=O)O	none
Cc1nc(SCC(=O)c2ccccc2)c(C#N)c(C)c1C	Dicer processing 4.4
CN(C)CCCN1C(=O)C(O)=C(C(=O)c2ccco2)C1c1ccccc1 (configuration not stated)	none
Cc1cccc(C)c1-n1nnnc1SCc1ccc(Br)cc1	none
COc1ccc(Oc2coc3cc(OC(=O)c4ccc(F)cc4)ccc3c2=O)cc1	none
Cc1ccc(NC(=O)CC#N)cc1Cl	none
CCc1ccc(C(=O)CC2(O)C(=O)Nc3ccccc32)cc1 (configuration not stated)	none
CCCCSc1nnc2c(n1)OC(C)=Nc1ccccc1-2	Dicer processing 3.24
COC(=O)c1sccc1NC(=O)CC1C(=O)NCCN1C(=O)NS(=O)(=O)c1ccc(C)cc1 (configuration not stated)	none
O=C(O)CCCC(=O)Nc1nc2nccc(-c3ccccc3)n2n1	none
O=c1oc2cc3occ(-c4ccc(Cl)cc4)c3cc2c2ccccc12	none
COc1cc(C2NC(=O)c3c(sc4c3CCCC4)N2)cc(OC)c1OC (configuration not stated)	none
Cc1ccc(C2Nn3c(C)nnc3SC2C(=O)Nc2cc(C)ccc2C)cc1 (configuration not stated)	none
COc1ccc(C2CC(=O)C3=C(C2)Nc2ccccc2NC3c2ccccc2Cl)cc1OC (configuration not stated)	none
CC(C)c1ccc(CNc2nc3ccccc3n2CCN2CCOCC2)cc1	Dicer processing 4.8
O=C(CCc1ccccc1)NNc1ccc(F)cc1F	none
CC(C)(O)c1cc(C(F)(F)F)cc(C(F)(F)F)c1	none
CC(C)CC(C(=O)O)N1C(=O)C2CC=C(Cl)CC2C1=O (configuration not stated)	none
Nc1nc(SCc2ccc(C(=O)NCCO)cc2)nc2sc3c(c12)CCCC3	none
CCOc1cc(C2C(C(=O)OC(C)C)=C(C)NC3=C2C(=O)CCC3)ccc1O (configuration not stated)	none
Cc1nc(C)c(-c2ccn(S(=O)(=O)c3ccc(Cl)cc3)n2)o1	none
CC(C)S(=O)(=O)c1csc(NC(=O)Nc2ccc(C(F)(F)F)cc2)c1	none
O=C(c1ccc(Br)cc1)C(C(=O)N1CCCCC1)n1ccccc1=O (configuration not stated)	Dicer processing 3.31
Cc1ccc2ccc(C(Nc3cccc(Cl)c3)c3ccccn3)c(O)c2n1 (configuration not stated)	none
CCOC(=O)c1cnn(-c2ccccc2)c1NC(=O)CN1CCN(C)CC1	none
CN1C(=O)c2cccc3cc([N+](=O)[O-])cc(c23)C1=O	none
O=C(O)c1ccccc1-c1c2ccc3cc(O)ccc3c2oc2c1ccc1cc(=O)ccc12	Dicer processing 4.3
O=C(Nc1ncc2c(n1)CC(c1ccccc1)CC2=O)c1ccc(-c2ccccc2)cc1 (configuration not stated)	none
COc1ccc(OC)c(S(=O)(=O)NC(=NCC(C)C)SC)c1	none
CCOC(=O)C1=C(C)Nc2nnnn2C1c1ccccc1Cl (configuration not stated)	none
NC(=O)C1CCN(C(=O)CN(CC(=O)N2CCC(C(N)=O)CC2)Cc2ccco2)CC1	none
CC1(C)CC(=O)C=C(Nc2ccc(F)cc2)C1	none
CC(C)NC(=O)c1nn2c(C(F)(F)F)cc(-c3cccs3)nc2c1Br	none
Cc1[nH]nc(Nc2ccc(C(C)C)cc2)c1[N+](=O)[O-]	none
S=C(N/N=C/c1[nH]ncc1Br)Nc1ccccc1	Dicer processing 4.15
Cc1cccc(NC(c2ccc(F)cc2)c2ccc3cccnc3c2O)n1 (configuration not stated)	Dicer processing 8.89
O=C(N/N=C/C=C/c1ccccc1)N/N=C/C=C/c1ccccc1	none
Cc1ccc2c(C)nc(NC3=NCN(CCN4CCOCC4)CN3)nc2c1	none
Fc1ccc(N2CCN(Cc3cn[nH]c3-c3ccccc3)CC2)cc1	Dicer processing 3.48
CCSCCOC(=O)C1=C(C)NC2=C(C(=O)CCC2)C1c1ccc(Cl)cc1 (configuration not stated)	Dicer processing 4.2
CCCc1[nH]nc2c1C(c1cccc(O)c1)C(C#N)=C(N)O2 (configuration not stated)	none
Cn1ncc(C(=O)O)c1NNC(=O)CC(C)(C)CC(=O)O	none
CN(C(=O)Nc1ccccc1)n1cnc2ccsc2c1=O	Dicer processing 5.4
C=C1SC(Nc2ccccc2OC)=NC12CCCCC2	none
CNC(=O)C(=O)c1c(-c2ccc(Br)cc2)[nH]c2ccccc12	none
CS/C(NCc1cccs1)=C(\C#N)S(=O)(=O)c1ccc(Cl)cc1	none
COc1cc(C2NC(C(=O)O)CS2)ccc1OCc1ccc(C)cc1 (configuration not stated)	none
